# Assay results published in PubChem BioAssay (Tox21).
# Values joined by “and” are separate entries in the source; they are usually repeats but may differ in a detail not shown here. Identical values can stand only once. Records with an inconclusive call do not appear. A call without a number means that no potency is given here. Some structures have more than one record in an assay (separate samples or runs), and their calls can disagree. Active and inactive are the calls of the source. Unless noted, calls follow the shape of the dose curve; as a rule, active = well fitted curve in the direction sought with a large enough effect in the repeat runs; inconclusive = weak or mixed curves; inactive = no such curve, though single readings can be large; an effect the other way counts as inactive or inconclusive.
# Key:
# [1] = A CellTox Green Cytotoxicity Assay to monitor cytotoxicity in HepG2 cells - 8 hour (AID 1224890); conditions: CellTox Green fluorescence; series mostly up to 76.8 µM; also: nearly all actives have a fitted effect of over 45% in size
# Summary of the method: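 First, HepG2 cells (600/well) mixed with reagent were plated; second, after 5 h at 37 C they received compounds via pintool; third, fluorescence was measured at 0 h through 40 h at 8 h intervals.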
# [2] = qHTS assay to identify small molecule antagonists of the estrogen receptor alpha (ER-alpha) signaling pathway using the BG1 cell line in the presence of 0.1 nM 17-beta-estradiol - cell viability counter screen (AID 1259241); conditions: VM7Luc4E2 (BG1) viability, CellTiter-Fluor protease, 22 h, 0.1 nM estradiol agonist added; series mostly up to 92.4 µM; also: nearly all actives have a fitted effect of over 40% in size
# Summary of the method: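 Measures cytotoxicity alongside the ER-alpha antagonist readout: VM7Luc4E2 cells, charcoal-stripped serum, 0.1 nM 17beta-estradiol final, 22 hr compound incubation at 37C, CellTiter-Fluor fluorescence.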
# [3] = qHTS assay to identify small molecule antagonists of the androgen receptor (AR) signaling pathway using the MDA cell line in the presence of 0.5 nM R1881 - cell viability counter screen (AID 1259242); conditions: MDA-kb2 viability, CellTiter-Fluor protease fluorescence, 16 h; series mostly up to 92.4 µM; also: nearly all actives have a fitted effect of over 45% in size
# Summary of the method: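 qHTS format. MDA-kb2 (MMTV-luc, AR/GR responsive) + cpd + 0.5 nM R1881 final, 16 hr 37C/0% CO2 → CellTiter-Fluor 30 min → fluorescence intensity.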
# [4] = target: Androgen receptor (Homo sapiens) (UniProt P10275); assay: qHTS assay to identify small molecule antagonists of the androgen receptor (AR) signaling pathway using the MDA cell line in the presence of 0.5 nM R1881 (AID 1259243); conditions: MDA-kb2 MMTV-luciferase, R1881 0.5 nM, 16 h; series mostly up to 42.5 µM; also: nearly all actives have a fitted effect of over 50% in size; also: potency is read from the fitted curve at half-maximal effect
# Summary of the method: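 Antagonist mode quantitative HTS in MDA-kb2 MMTV-luciferase cells, agonist R1881 at 0.5 nM final, 16 hr exposure at 37C and 0% CO2, luminescent detection.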
# [5] = target: Estrogen receptor (Homo sapiens) (UniProt P03372); assay: qHTS assay to identify small molecule antagonists of the estrogen receptor alpha (ER-alpha) signaling pathway using the BG1 cell line in the presence of 0.1 nM 17-beta-estradiol (AID 1259244); conditions: VM7Luc4E2 (BG1) ERE-luciferase, antagonist mode, 0.1 nM E2, 22 h; series mostly up to 92.4 µM; also: nearly all actives have a fitted effect of over 50% in size
# Summary of the method: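 Reporter is a stably transfected luciferase under four estrogen responsive elements in VM7Luc4E2 cells expressing native full-length ER-alpha; inhibition of 0.1 nM (final) 17beta-estradiol-driven signal over 22 h is read by luminescence.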
# [6] = qHTS assay to identify small molecule HDAC inhibitors (AID 1259364); conditions: HCT-116 HDAC-Glo I/II luminescence, 2 h; series mostly up to 92.4 µM; also: potency is read from the fitted curve at half-maximal effect;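 also: wild-type HCT-116 cells with endogenous class I/II HDAC activity; nearly all actives have a fitted effect of over 45% in size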
# Summary of the method: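 Quantitative high-throughput format: overnight-seeded HCT-116 cells got compounds for 2 hr at 37C; HDAC-Glo I/II reagent added, 30 min RT, luminescence measured.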
# [7] = qHTS assay to identify small molecule HDAC inhibitors - cell viability counter screen (AID 1259365); conditions: HCT-116 viability, CellTiter-Glo ATP luminescence, 2 h; series mostly up to 92.4 µM; also: nearly all actives have a fitted effect of over 50% in size
# Summary of the method: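 Following a 2hr exposure of overnight-plated wild-type HCT-116 cells to DMSO-delivered compounds, CellTiter-Glo was added and luminescence recorded after 30min at room temperature.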
# [8] = qHTS assay to identify small molecule agonists of the sonic hedgehog signaling (Shh) pathway - cell viability counter screen (AID 1259366); conditions: NIH/3T3 Gli1-Luc viability, CellTiter-Fluor, 24 h; series mostly up to 92.4 µM; also: nearly all actives have a fitted effect of over 50% in size; also: potency is read from the fitted curve at half-maximal effect
# Summary of the method: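 After a 4hr attachment at 37C, NIH/3T3 cells bearing an integrated Gli1-driven luciferase reporter were dosed with compounds. Treatment lasted 24hr, with the final hour including CellTiter-Fluor for a fluorescence viability measurement.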
# [9] = qHTS assay to identify small molecule antagonists of the sonic hedgehog signaling (Shh) pathway - cell viability counter screen (AID 1259367); conditions: NIH/3T3 Gli1-Luc viability, CellTiter-Fluor, 24 h; series mostly up to 42.5 µM; also: nearly all actives have a fitted effect of over 55% in size
# Summary of the method: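 Viability was read by CellTiter-Fluor fluorescence in the same wells, reagent added 23 hr into compound treatment and incubated 1 hr at 37C. The 3T3 Gli1-Luc reporter cells (2,000/well) received conditioned medium after compound and ran 24 hr.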
# [10] = qHTS assay to identify small molecule phospholipidosis (PLD) inducers (AID 1259344; active = well fitted curve in the direction sought with a large enough effect; an effect the other way counts as inactive or inconclusive); conditions: HepG2 phospholipidosis, LipidTOX Red imaging, 24 h; series mostly up to 38.3 µM
# Summary of the method: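 Phospholipid accumulation was scored by imaging: fixed, Hoechst-counterstained HepG2 cells stained with LipidTOX Red after 24 h compound exposure at 37 C. Read-outs were pit count and pit intensity per well or per cell, with amiodarone and DMSO controls.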
# Chain of Estrogen receptor (Homo sapiens) (P03372 whole entry, looked up): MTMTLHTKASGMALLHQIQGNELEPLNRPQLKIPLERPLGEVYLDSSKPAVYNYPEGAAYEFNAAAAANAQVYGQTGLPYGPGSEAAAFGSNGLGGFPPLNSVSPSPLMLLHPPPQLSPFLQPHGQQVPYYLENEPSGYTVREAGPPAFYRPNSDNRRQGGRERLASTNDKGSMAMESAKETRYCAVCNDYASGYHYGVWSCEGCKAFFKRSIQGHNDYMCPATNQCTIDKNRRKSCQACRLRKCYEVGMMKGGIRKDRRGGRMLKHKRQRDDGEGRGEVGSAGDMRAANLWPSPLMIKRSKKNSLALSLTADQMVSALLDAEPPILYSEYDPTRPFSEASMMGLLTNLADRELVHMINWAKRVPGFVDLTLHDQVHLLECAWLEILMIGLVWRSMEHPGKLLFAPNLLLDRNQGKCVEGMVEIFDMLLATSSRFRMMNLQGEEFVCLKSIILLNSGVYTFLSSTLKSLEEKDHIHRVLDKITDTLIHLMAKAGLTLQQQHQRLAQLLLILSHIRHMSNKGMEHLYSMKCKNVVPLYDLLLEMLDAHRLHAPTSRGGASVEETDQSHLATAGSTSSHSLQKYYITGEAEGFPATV
# Chain of Androgen receptor (Homo sapiens) (P10275 whole entry, looked up): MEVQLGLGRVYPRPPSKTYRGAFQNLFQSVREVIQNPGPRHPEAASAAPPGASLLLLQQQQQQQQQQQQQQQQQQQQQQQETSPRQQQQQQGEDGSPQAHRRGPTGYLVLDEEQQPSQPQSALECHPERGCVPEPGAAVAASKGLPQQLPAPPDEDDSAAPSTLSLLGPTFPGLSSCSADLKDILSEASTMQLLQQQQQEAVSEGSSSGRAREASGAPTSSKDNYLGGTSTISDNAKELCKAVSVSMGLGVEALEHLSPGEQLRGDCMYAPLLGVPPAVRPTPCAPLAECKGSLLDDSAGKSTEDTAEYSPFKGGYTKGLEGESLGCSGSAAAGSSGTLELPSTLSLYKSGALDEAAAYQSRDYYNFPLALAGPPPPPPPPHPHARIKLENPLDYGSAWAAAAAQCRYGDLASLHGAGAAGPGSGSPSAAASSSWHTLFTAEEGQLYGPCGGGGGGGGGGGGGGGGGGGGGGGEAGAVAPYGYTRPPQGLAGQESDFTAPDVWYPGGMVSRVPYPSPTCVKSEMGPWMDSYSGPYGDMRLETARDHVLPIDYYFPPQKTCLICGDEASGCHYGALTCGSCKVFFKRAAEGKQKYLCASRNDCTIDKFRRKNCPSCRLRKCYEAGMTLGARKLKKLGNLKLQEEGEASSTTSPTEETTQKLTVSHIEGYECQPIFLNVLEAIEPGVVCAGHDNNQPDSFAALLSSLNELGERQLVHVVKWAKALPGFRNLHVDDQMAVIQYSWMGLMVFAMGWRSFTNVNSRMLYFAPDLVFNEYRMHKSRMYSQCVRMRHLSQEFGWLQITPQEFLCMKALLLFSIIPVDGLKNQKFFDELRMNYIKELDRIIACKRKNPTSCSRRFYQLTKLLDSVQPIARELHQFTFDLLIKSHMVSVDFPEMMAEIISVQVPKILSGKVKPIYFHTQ
SMILES,Potency [1],outcome [2],Potency [3],Potency [4],outcome [5],Potency [6],outcome [7],Potency [8],Potency [9],Potency [10],PLD induction [10]
ClC(Cl)(Br)Br,inactive,inactive,inactive,inactive,inactive,inactive,inactive,inactive,inactive,,
CC(C)NC(=O)NC(C)C,inactive,inactive,inactive,inactive,inactive,,inactive,inactive,inactive,,
CN1CCN(c2cc3c(cc2F)c(=O)c(C(=O)O)cn3-c2ccc(F)cc2)CC1,inactive,inactive,inactive,inactive,,inactive,inactive,inactive,inactive,inactive,
CC(C)(O)C(=O)c1ccccc1,inactive,inactive,inactive,inactive,inactive,,inactive,inactive,inactive,,
CC(=O)Nc1ccc(S(N)(=O)=O)cc1,inactive,inactive,inactive,inactive,inactive,inactive,inactive,inactive,inactive,,
CCOc1ccc(C(=O)OCCN(CC)CC)cc1,inactive,inactive,inactive,inactive,,inactive,inactive,inactive,inactive,inactive,
CCCCNC(=O)NCCCC,inactive,inactive,inactive,inactive,inactive,inactive,inactive,inactive,inactive,,
CC(C)(c1ccc(O)cc1)c1ccc(O)cc1,inactive,inactive,inactive,9.58 µM (active) and 6.98 µM (active),,inactive,inactive,inactive and 12.4 µM (active),,inactive,
C=C(C)C(=O)OCCCCCCCC(C)C,inactive,inactive,inactive,inactive,inactive,inactive,inactive,,,,
CC(C)(CC(=O)O)C(=O)O,inactive,inactive,inactive,inactive,inactive,inactive,inactive,inactive,inactive,,
FC1(F)C(F)(F)C(F)(F)C2(F)C(F)(F)C(F)(F)C(F)(F)C(F)(F)C2(F)C1(F)F (stereo unspecified),inactive,inactive,inactive,inactive,inactive,inactive,inactive,inactive,inactive,inactive,
O=c1cc(-c2ccccc2)oc2ccccc12,inactive,inactive,inactive,7.7 µM (active) and 3.83 µM (active),inactive,24.3 µM (active) and 17.6 µM (active),inactive,inactive,inactive,,-2.02% [at 3.15 µM] (inactive)
CCSC(=O)N(CC(C)C)CC(C)C,inactive,inactive,inactive,inactive,inactive,inactive,inactive,inactive,inactive,,
CCN1CCC[C@H]1CNC(=O)c1cc(S(N)(=O)=O)ccc1OC,inactive,inactive,inactive,inactive,,inactive,inactive,inactive,inactive,inactive,
O=S(O)CO,inactive,inactive,inactive,inactive,inactive,,inactive,inactive,inactive,inactive,
CC(=O)OCC(CCn1cnc2cnc(N)nc21)COC(C)=O,inactive,inactive,inactive,inactive,inactive,inactive,inactive,inactive,inactive,inactive,
COc1ccc2c(c1)c(CC(=O)OCC(=O)O)c(C)n2C(=O)c1ccc(Cl)cc1,inactive,inactive,inactive,inactive,,inactive,inactive,inactive,inactive,inactive,
CCOC(=O)c1c(C)n(C)c2ccc(O)cc12,inactive,inactive,inactive,inactive,,inactive,inactive,inactive,inactive,inactive,
NS(=O)(=O)c1cc(C(=O)NN2C[C@H]3[C@H]4CCC(C4)[C@H]3C2)ccc1Cl,inactive,inactive,inactive,inactive,inactive,inactive,inactive,,inactive,,
CCn1ccnc1CC1COc2ccccc2O1 (stereo unspecified),inactive,inactive,inactive,inactive,inactive,inactive,inactive,inactive,inactive,inactive,
NC(=O)COCCN1CCN(C(c2ccccc2)c2ccc(Cl)cc2)CC1 (stereo unspecified),inactive,inactive,inactive,inactive,inactive,inactive,inactive,inactive,inactive,,-1.34% [at 1.53 µM] (inactive)
Cc1cnc(NS(=O)(=O)c2ccc(N)cc2)nc1,inactive,inactive,inactive,inactive,inactive,,inactive,inactive,inactive,,
NS(=O)(=O)c1ccc(C(=O)O)cc1,inactive,inactive,inactive,inactive,inactive,inactive,inactive,inactive,inactive,inactive,
